Results as given in PubChem BioAssay (NCATS).
Results filed as inconclusive are left out. Calls of active or inactive are those of the source. Unless noted, calls come from the whole dose curve; as a rule, active = well fitted curve in the direction sought with a large enough effect; inconclusive = small, poorly fitted or top-dose-only effect, or another doubt; inactive = no such curve, though single readings can be large; an effect the other way counts as inactive or inconclusive.

Experiments:
[1] = molecular target: Glucocorticoid receptor (Homo sapiens) (UniProt P04150); assay: qHTS assay for small molecule antagonists of glucocorticoid receptor signaling (AID 588533; active = well fitted inhibition curve with a large enough effect in the signal ratio, with a control signal flat, not every such curve was filed as active; the % refers to the signal ratio;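 note: cells stimulated with 2 nM dexamethasone as agonist; % is set by controls: 0 for no effect and ±100 for the full control effect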)
Chain of Glucocorticoid receptor (Homo sapiens) (P04150 whole entry, looked up): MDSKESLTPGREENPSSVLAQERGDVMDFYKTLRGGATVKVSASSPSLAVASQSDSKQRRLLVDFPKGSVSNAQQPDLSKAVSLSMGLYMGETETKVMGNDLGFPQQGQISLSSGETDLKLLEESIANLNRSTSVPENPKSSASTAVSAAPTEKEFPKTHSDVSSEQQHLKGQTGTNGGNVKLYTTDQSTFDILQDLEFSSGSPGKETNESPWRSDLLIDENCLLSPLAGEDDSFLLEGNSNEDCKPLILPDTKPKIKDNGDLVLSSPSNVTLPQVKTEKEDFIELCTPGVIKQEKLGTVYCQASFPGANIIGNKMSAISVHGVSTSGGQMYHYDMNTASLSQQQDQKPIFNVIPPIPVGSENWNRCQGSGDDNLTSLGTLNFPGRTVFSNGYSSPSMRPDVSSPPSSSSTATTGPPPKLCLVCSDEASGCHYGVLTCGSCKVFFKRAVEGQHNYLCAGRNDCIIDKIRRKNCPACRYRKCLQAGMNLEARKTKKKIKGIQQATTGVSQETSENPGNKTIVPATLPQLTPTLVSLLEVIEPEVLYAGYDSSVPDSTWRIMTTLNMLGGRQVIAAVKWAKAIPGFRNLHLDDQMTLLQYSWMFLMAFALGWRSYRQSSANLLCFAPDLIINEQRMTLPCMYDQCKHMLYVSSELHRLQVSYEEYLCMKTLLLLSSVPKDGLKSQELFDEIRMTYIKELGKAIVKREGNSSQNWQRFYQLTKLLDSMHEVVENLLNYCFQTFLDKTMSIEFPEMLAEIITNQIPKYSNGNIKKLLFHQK
How it was run: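 Antagonist-mode qHTS: compound titrations added to GRE-bla HeLa cells, then dexamethasone 2 nM final; 18 h, 37 C. CCF4 FRET fluorescence normalized to dexamethasone and DMSO; IC50 from Hill fit.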

[2] = qHTS assay for small molecule antagonists of peroxisome proliferator-activated receptor delta signaling (AID 588535; active = well fitted inhibition curve with a large enough effect in the signal ratio, with a control signal flat, not every such curve was filed as active; the % refers to the signal ratio;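 for max response: cells co-treated with a PPAR-delta agonist as stimulator during compound exposure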); settings: HEK293T PPARd-UAS-bla, beta-lactamase FRET ratio, 18 h; 460 nm channel
How it was run: (§1)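 Antagonist-mode qHTS using GeneBLAzer PPAR-delta-UAS-bla HEK293T cells; compound exposure 18 hrs at 37 C over a titration. Ratiometric CCF4 fluorescence at 460/530 nm; concentration-response points fitted to the Hill equation.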

[3] = molecular target: Peroxisome proliferator-activated receptor delta (Homo sapiens) (UniProt Q03181); assay: as above
Chain of Peroxisome proliferator-activated receptor delta (Homo sapiens) (Q03181 whole entry, looked up): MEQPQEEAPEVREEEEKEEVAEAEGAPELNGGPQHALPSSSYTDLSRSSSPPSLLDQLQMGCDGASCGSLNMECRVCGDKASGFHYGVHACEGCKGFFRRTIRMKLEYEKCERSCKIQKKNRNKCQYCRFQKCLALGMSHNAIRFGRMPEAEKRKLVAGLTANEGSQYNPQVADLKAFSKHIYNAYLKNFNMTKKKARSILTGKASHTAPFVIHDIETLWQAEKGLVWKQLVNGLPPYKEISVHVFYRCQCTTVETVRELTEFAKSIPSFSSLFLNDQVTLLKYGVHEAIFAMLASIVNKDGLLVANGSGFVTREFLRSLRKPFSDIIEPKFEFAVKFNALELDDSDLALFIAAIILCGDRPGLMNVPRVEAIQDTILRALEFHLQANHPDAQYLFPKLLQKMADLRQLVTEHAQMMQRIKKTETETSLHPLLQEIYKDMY
How it was run: as §1

[4] = molecular target: Vitamin D3 receptor (Homo sapiens) (UniProt P11473); assay: qHTS assay for small molecule antagonists of vitamin D receptor signaling (AID 588541; calls by dose curve;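 note: receptor activated by calcitriol during compound treatment; series mostly up to about 77 µM; % is set by controls: 0 for no effect and ±100 for the full control effect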)
Chain of Vitamin D3 receptor (Homo sapiens) (P11473 whole entry, looked up): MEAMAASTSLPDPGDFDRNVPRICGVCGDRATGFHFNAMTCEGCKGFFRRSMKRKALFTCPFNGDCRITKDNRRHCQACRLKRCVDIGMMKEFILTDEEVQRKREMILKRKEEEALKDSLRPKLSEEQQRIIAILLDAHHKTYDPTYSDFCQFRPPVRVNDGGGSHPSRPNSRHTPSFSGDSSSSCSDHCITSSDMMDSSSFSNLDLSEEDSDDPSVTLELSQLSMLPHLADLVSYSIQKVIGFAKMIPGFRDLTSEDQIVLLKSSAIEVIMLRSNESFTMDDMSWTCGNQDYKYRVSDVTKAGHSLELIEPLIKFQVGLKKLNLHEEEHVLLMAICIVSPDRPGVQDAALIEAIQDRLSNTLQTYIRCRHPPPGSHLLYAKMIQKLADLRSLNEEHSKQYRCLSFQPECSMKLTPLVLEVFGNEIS
How it was run: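 Antagonist-mode beta-lactamase reporter assay: HEK293T VDR-UAS-bla cells were exposed to titrated compound alongside 1-alpha,25-dihydroxyvitamin D3 at 3 nM final for 16 h. Values were normalized to the 50 nM agonist control and DMSO basal, with IC50 and efficacy from Hill equation fits.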

[5] = molecular target: Vitamin D3 receptor (Homo sapiens) (UniProt P11473); assay: qHTS assay for small molecule agonists of vitamin D receptor signaling (AID 588543; calls by dose curve;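 note: 0% = DMSO basal and 100% = reference agonist control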)
How it was run: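 VDR-UAS-bla HEK293T cells, 2000/well, 2% charcoal-stripped FBS; compound titration 16 h at 37 C; CCF4 beta-lactamase ratio read. Normalized to 50 nM 1-alpha,25-dihydroxyvitamin D3 (100%) and DMSO; Hill fit gives EC50, efficacy.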

[6] = qHTS assay for small molecule agonists of retinoid X receptor alpha signaling (AID 588544; calls by dose curve;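 for activation: 0% = DMSO basal wells and 100% = reference agonist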); settings: HEK293T RXRa-UAS-bla, beta-lactamase reporter, 18 h; 530 nm emission
[7] = molecular target: Retinoic acid receptor RXR-alpha (Homo sapiens) (UniProt P19793); assay: as above
Chain of Retinoic acid receptor RXR-alpha (Homo sapiens) (P19793 whole entry, looked up): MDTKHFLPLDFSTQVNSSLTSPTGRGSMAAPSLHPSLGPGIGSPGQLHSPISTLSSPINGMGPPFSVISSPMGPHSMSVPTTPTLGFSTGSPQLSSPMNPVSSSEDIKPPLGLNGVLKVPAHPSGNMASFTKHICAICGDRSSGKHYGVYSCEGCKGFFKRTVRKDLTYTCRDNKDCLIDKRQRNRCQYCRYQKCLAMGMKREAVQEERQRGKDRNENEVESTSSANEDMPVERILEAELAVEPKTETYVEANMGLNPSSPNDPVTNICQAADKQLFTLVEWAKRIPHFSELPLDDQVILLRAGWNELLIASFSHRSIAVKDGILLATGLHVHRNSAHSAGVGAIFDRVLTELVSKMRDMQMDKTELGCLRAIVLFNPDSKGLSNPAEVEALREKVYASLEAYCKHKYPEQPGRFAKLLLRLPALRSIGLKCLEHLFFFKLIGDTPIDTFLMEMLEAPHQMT

[8] = molecular target: Thyroid hormone receptor beta (Homo sapiens) (UniProt P10828); assay: qHTS assay for small molecule agonists of thyroid hormone receptor beta signaling (AID 588545; calls by dose curve;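 note: 0% = DMSO only and 100% = 10 nM T3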)
Chain of Thyroid hormone receptor beta (Homo sapiens) (P10828 whole entry, looked up): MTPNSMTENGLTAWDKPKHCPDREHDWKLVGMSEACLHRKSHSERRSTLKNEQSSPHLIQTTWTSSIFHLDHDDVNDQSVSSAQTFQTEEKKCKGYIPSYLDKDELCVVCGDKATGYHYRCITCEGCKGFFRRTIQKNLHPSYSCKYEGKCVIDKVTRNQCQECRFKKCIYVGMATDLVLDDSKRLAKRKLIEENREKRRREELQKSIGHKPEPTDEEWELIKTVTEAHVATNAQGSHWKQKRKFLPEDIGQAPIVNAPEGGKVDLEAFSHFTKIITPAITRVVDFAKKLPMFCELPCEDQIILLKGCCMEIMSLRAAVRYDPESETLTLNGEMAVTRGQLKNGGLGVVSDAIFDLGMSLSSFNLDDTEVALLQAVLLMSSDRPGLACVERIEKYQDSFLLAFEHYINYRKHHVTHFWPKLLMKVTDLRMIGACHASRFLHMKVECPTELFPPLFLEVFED
How it was run: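 TR-UAS-bla-GripTite HEK 293 cells in medium with 2% charcoal/dextran FBS, 0.1 mM NEAA and 1 mM sodium pyruvate were treated with titrated compounds for 18 hrs at 37 C. Beta-lactamase reporter was read with CCF4 dye (ex 405, em 460/530 nm); EC50 from Hill fits.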

[9] = qHTS assay for small molecule antagonists of retinoid X receptor alpha signaling (AID 588546; active = well fitted inhibition curve with a large enough effect in the signal ratio, with a control signal flat, not every such curve was filed as active; the % refers to the signal ratio;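 note: cells stimulated with 9-cis-retinoic acid as agonist; % is set by controls: 0 for no effect and ±100 for the full control effect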); settings: HEK293T RXRa-UAS-bla, beta-lactamase ratio, antagonist mode; measured here: W530 green channel, cytotoxicity proxy
How it was run: (§2)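 Beta-lactamase reporter inhibition, read as CCF4 fluorescence ratio (ex 405, em 460/530 nm) after 2 h at RT. HEK293T UAS-bla cells, 2500/well, were stimulated with 9-cis-RA at 500 or 100 nM final alongside test compound for 18 h at 37 C.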

[10] = molecular target: Retinoic acid receptor RXR-alpha (Homo sapiens) (UniProt P19793); assay: as above; settings: HEK293T RXRa-UAS-bla, beta-lactamase ratio, antagonist mode
How it was run: as §2

[11] = qHTS assay for small molecule activators of the p53 signaling pathway (AID 651743; active = well fitted activation curve with a large enough effect in the signal ratio, not every such curve was filed as active; the % refers to the signal ratio; note: series mostly up to about 92 µM; % of control where 0% means no effect); settings: HCT-116 p53RE-bla, beta-lactamase FRET ratio, 16 h; activation: stronger effect = higher value
How it was run: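 A beta-lactamase reporter under p53 response element control, stably carried by HCT-116 cells, reported pathway activation. Test compounds were applied for 16 hours at 37 C, and fluorescence was measured 2 hours after adding the B/G FRET substrate.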

[12] = qHTS assay for small molecule activators of the nuclear factor-kappa B (NF-kB) signaling pathway (AID 651749; active = well fitted activation curve with a large enough effect in the signal ratio; the % refers to the signal ratio; note: series mostly up to about 77 µM; % of control where 0% means no effect); settings: NF-kB-bla ME-180 cells, beta-lactamase FRET ratio, 16 h; activation: stronger effect = higher value
How it was run: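 FRET-based beta-lactamase detection in ME-180 cells reports NF-kB response-element-driven transcription following overnight (16 hr) compound treatment.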

[13] = qHTS assay for environmental chemicals that activate the Aryl hydrocarbon Receptor (AhR) signaling pathway (AID 651777); settings: 1A2-DRE human hepatoma cells, luciferase, 24 h; activation: stronger effect = higher value; note: % of control where 0% means no effect; nearly all actives have a fitted effect of over 15% in size
How it was run: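 Human hepatoma 1A2-DRE cells, stably carrying a dioxin response element and CYP1A2 promoter driving luciferase, were exposed to compounds for 24 hr at 37 C and 5% CO2. Luciferase signal was then read after 30 min One-Glo at room temperature.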

[14] = molecular target: Peroxisome proliferator-activated receptor alpha (Homo sapiens) (UniProt Q07869); assay: qHTS assay for small molecule agonists of the peroxisome proliferator-activated receptor alpha (PPARalpha) signaling pathway (AID 651778); settings: PathHunter PPARalpha complementation, chemiluminescence, 6 h; max response: stronger effect = higher value; note: % of control where 0% means no effect
Chain of Peroxisome proliferator-activated receptor alpha (Homo sapiens) (Q07869 whole entry, looked up): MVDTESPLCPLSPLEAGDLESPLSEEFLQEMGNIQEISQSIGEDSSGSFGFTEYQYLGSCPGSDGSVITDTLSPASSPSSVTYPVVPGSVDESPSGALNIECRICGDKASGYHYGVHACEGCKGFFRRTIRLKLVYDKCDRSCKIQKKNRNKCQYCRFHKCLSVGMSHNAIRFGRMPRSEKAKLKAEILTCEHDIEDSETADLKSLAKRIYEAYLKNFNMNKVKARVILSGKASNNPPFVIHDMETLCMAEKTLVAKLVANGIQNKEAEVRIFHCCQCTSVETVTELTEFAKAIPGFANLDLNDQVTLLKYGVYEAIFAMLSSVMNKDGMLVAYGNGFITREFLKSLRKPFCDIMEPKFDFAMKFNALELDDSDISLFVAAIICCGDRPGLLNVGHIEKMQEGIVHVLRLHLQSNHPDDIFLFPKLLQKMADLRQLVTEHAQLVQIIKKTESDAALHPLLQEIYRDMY
How it was run: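 Chemiluminescence from complemented enzyme reported PPARalpha activation in cells after 6 hr of compound treatment at 37 C. The detection reagent was incubated for 60 min at room temperature, and compounds were scored as agonists.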

[15] = qHTS assay for small molecule agonists of the antioxidant response element (ARE) signaling pathway measured by Nrf2-dependant transcriptional activity (AID 720636; active = well fitted curve in the direction sought with a large enough effect in the repeat runs; an effect the other way counts as inactive or inconclusive; note: % of control where 0% means no effect)
How it was run: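 ARE-luc HepG2 cells carrying an Nrf2-responsive luciferase reporter were plated in medium with 1% dialyzed FBS, left 6 hr at 37 C to attach, then exposed to compound for 16 hr. Luciferase luminescence was read after ONE-Glo addition.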

[16] = qHTS assay for small molecule agonists of the antioxidant response element (ARE) signaling pathway measured by Nrf2-dependant transcriptional activity - cell viability counter screen (AID 720653; active = well fitted curve in the direction sought with a large enough effect in the repeat runs; an effect the other way counts as inactive or inconclusive; note: % is set by controls: 0 for no effect and ±100 for the full control effect); settings: ARE-bla HepG2 viability, CellTiter-Glo ATP luminescence, 16 h; max response: stronger effect = lower value
How it was run: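 Cytotoxicity counter screen: intracellular ATP quantified by CellTiter-Glo luminescence in the same ARE-bla HepG2 plates, after 16 h compound exposure and a 2 h beta-lactamase substrate step.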

[17] = qHTS assay for cell viability of HEK293 cells (AID 743288); settings: ATP luminescence (CellTiter-Glo), 18 h; max response: stronger effect = lower value; note: nearly all actives have a fitted effect of over 50% in size; note: potency is the fitted concentration of half-maximal effect
How it was run: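 Steps: plate 2,000 parental HEK293 cells per well; incubate ≥5 h, 37 C; add compounds in DMSO; incubate 18 h, 37 C; add CellTiter-Glo; wait 30 min at room temperature; read luminescence.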

[18] = qHTS assay for cell viability of the p53RE-bla HCT-116 cell line (AID 743292); note: nearly all actives have a fitted effect of over 55% in size; note: potency is the fitted concentration of half-maximal effect
How it was run: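 CellSensor p53RE-bla HCT-116 cells, 4,000/well, preincubated 5 h at 37 C, then exposed to compounds in DMSO for 16 h at 37 C. Viability read as CellTiter-Glo luminescence (intracellular ATP) after 30 min at room temperature.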

[19] = molecular target: Nuclear receptor subfamily 1 group I member 2 (Rattus norvegicus) (UniProt Q9R1A7); assay: qHTS assay for small molecule activators of the rat pregnane X receptor (rPXR) signaling pathway (AID 651751; call rule not given here; note: 0% is about no effect); settings: rPXR reporter cells, luciferase (One-Glo), 24 h
Chain of Nuclear receptor subfamily 1 group I member 2 (Rattus norvegicus) (Q9R1A7 whole entry, looked up): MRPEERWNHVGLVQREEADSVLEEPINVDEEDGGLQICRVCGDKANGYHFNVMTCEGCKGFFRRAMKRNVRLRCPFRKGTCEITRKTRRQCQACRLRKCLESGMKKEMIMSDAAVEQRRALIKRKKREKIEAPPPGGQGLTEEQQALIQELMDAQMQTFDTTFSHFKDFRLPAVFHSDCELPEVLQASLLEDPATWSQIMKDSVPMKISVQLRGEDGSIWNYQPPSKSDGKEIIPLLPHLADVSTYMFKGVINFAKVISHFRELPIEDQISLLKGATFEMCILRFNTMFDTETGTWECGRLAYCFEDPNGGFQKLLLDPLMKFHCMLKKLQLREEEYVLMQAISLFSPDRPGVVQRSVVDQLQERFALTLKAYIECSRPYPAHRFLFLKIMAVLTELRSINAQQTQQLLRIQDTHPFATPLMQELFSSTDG

[20] = qHTS assay for small molecule activators of the human pregnane X receptor (PXR) signaling pathway (AID 720659; call rule not given here; note: 0% is about no effect)

Clc1nc(Cl)c(Cl)c(Cl)c1Cl
-0.304%: max response [9]
inactive: Potency [1] | Potency [3] | Potency [4] | outcome [5] | Potency [7] | Potency [8] | max response [10] -25.7% | activation [11] -0.354% | activation [12] -1.8% | activation [13] -0.0238% | max response [14] -3.38% | Potency [15] | max response [16] -5.53% | max response [17] -14.3% | Potency [18] | max response [19] -3.08% | outcome [20]
-3.68%: max response [6]
31.1%: max response [2]

CC[C@H](C)C1O[C@]2(C=C[C@@H]1C)C[C@@H]1C[C@@H](C/C=C(\C)[C@@H](O[C@H]3C[C@H](OC)[C@@H](O[C@H]4C[C@H](OC)[C@H](NC(C)=O)[C@H](C)O4)[C@H](C)O3)[C@@H](C)/C=C/C=C3\CO[C@@H]4[C@H](O)C(C)=C[C@@H](C(=O)O1)[C@]34O)O2 (stereo partly drawn)
inactive: activation [13] -11.2% | max response [14] 6.61% | Potency [15] | outcome [20]
active: Potency [17] 44.7 µM | Potency [18] 14.1 µM

CC/C(=C(\c1ccc(O)cc1)c1ccc(OCCN(C)C)cc1)c1ccccc1
active: Potency [17] 25.1 µM | Potency [18] 39.8 µM
inactive: activation [13] -12.4%

C[C@]12CC[C@@H]3c4ccc(O)cc4CC[C@H]3[C@@H]1CC[C@H]2O
inactive: Potency [4] | outcome [5] | Potency [8] | activation [11] 23.4% | activation [13] 0.328% | max response [14] -0.0791% | Potency [15] | max response [16] -10.8% | max response [17] -24% | Potency [18]

CCCCCCCCCCCCCCC
inactive: Potency [1] | Potency [3] | outcome [5] | Potency [8] | max response [10] -6.6% | activation [12] -1.21% | Potency [15] | max response [16] 10.3% | max response [17] -6.32% | Potency [18] | max response [19] -4.43% | outcome [20]
-0.185%: max response [2]
-8.06%: max response [9]
